High-throughput results as filed in PubChem BioAssay.
The list is not random: actives were taken first. Their share in the collection is about 2.4%.
SENP7 block = inhibitors of human SENP7 protease; Q9BQF6; recombinant SENP7, Z-RLRGG-aminoluciferin luminescence, 40 min; inhibition, % at 5 µM; 1.5% of 330,000 active; AID 434973;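 active = inhibition above about 50% at the single test dose, limit read from the data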;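 also: plate controls were DMSO with enzyme for no effect and no enzyme buffer wells for full effect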
SENP6 inh = inhibitors of human SENP6 protease; Recombinant SENP6 catalytic domain, aminoluciferin luminescence; 1.8% of 330,000 active; inhibition, % at 10 µM; AID 2599;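 active = inhibition above about 50% at the single tested dose, limit read from the data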;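 also: plate controls were DMSO wells with enzyme for no effect and DMSO wells lacking enzyme for full effect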
SENP8 block-1 = blocks human SENP8 cleavage of Nedd8 substrate. recombinant SENP8, Nedd8 substrate fluorescence. Q96LD8. 0.64% of 360,000 active. inhibition, % at 20 µM; in the data active = inhibition mostly above about 40%, no sharp cut-off; inactive = mostly below about 27%
Target sequence (Q96LD8 whole entry, looked up): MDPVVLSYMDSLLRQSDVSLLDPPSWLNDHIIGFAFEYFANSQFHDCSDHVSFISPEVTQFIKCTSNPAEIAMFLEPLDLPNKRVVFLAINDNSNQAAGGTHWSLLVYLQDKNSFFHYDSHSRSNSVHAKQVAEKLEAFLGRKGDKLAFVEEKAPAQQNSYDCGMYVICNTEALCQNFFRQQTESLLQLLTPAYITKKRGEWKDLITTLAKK
Platelet DG rel = modulates dense granule release in human platelets | human platelet-rich plasma, SFLLRN dense granule ATP release, luminescence | inhibition, %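 (compounds screened at 7.5 µM in platelet-rich plasma)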 | 0.22% of 300,000 active | AID 1663;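 active = mean replicate score, as percent of positive control, at or above 50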
SENP8 block-2 = blocks the human protease SENP8; 1.2% of 330,000 active; inhibition, % at 10 µM; AID 2540; Q96LD8; purified SENP8, Z-RLRGG-aminoluciferin cleavage, luminescence; in the data active = inhibition above about 50%
SENP8 conf-1 = human SENP8 inhibition, confirmed | inhibition, % at 12.5 µM | Recombinant SENP8, Z-RLRGG-aminoluciferin luminescence, 60 min | 40% of 6,200 active | AID 488912 | shares compounds with SENP7 block;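 active = mean inhibition across replicates above about 50%, limit read from the data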
SENP6 confirm = confirmation of human SENP6 protease inhibitors | recombinant SENP6, Z-RLRGG-aminoluciferin luminescence | inhibition, % at 12.5 µM | 58% of 6,200 active | shares compounds with SENP7 block
SENP7 conf = human SENP7 inhibition, confirmed. shares compounds with SENP7 block. recombinant SENP7, Z-RLRGG-aminoluciferin luminescence, 40 min. inhibition, % at 12.5 µM. 69% of 6,200 active
Casp3 SENP sel = inhibits human caspase-3 in SENP selectivity test; inhibition, % at 12.5 µM; AID 488918; shares compounds with SENP7 block; 60% of 6,200 active; purified caspase-3, Z-DEVD-aminoluciferin luminescence, 60 min;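 active = mean inhibition above about 50%, limit read from the data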;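 also: plate controls were enzyme with DMSO for no effect and wells without caspase-3 for full effect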
Target sequence (P42574 28-227 limits assumed): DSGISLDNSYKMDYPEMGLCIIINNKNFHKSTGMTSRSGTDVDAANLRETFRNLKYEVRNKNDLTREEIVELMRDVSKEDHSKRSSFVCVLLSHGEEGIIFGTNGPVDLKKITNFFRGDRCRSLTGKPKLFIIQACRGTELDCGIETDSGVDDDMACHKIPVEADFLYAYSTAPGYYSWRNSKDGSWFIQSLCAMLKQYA
SENP luc ctr = interferes with luciferase luminescence in SENP counter-screen. shares compounds with SENP7 block. Pre-incubated SENP8/Z-RLRGG-aminoluciferin, luciferase luminescence interference. inhibition, % at 12.5 µM. 39% of 6,200 active;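 active = mean inhibition above about 50% when retested at one dose, limit read from the data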;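 also: plate controls were DMSO wells with completed reaction for no effect and substrate without enzyme for full effect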
SENP8 conf-2 = SENP8 (human) inhibition, single concentration confirmation | purified SENP8, Nedd8-AMC/pro-Nedd8 cleavage fluorescence, 30 min | shares compounds with SENP8 block-1 | inhibition, % at 25 µM | AID 624319 | 15% of 1,400 active; in the data active = inhibition mostly above about 39%, no sharp cut-off; inactive = mostly below about 34%
An asterisk follows results filed as active; . = not tested or not shown.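 The calls were made as follows, unless noted: active = mean inhibition above about 50% in the one-dose retest (limit read from the data); inactive = the rest.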

SMILES	SENP7 block	SENP6 inh	SENP8 block-1	Platelet DG rel	SENP8 block-2	SENP8 conf-2	others
O=C1SCCN1N=Cc1ccc([N+](=O)[O-])o1	.	.	55.1*	.	.	17.7
COc1cccc(C(=O)Nc2nnc(S(=O)(=O)N(C)Cc3ccc(F)cc3)s2)c1	-1.1	9.4	-148.8	-3.8	7.5	.
CC1=CC(=C(C#N)c2nc3ccccc3s2)C=C(C)N1c1ccc(F)cc1	1.1	53.7*	84.6*	0.9	-6.5	26.1	SENP8 conf-1=11.9;SENP6 confirm=14.9;SENP7 conf=8.8;Casp3 SENP sel=4.7;SENP luc ctr=4.0
COc1ccc2oc(C(=O)OCC(=O)NCCc3ccccc3)c(C)c2c1	3.2	-8.1	-430.4	32.8	17.6	.
N#CNc1nc(O)cc(=O)[nH]1	-1.3	21.2	-53.0	0.9	7.3	.
CCN(CC)S(=O)(=O)c1cc(NC(=O)c2ccc(-n3cncn3)c([N+](=O)[O-])c2)ccc1C	-10.5	-6.0	1.9	8.4	-7.4	.
Fc1cccc2sc(N3CCCCC3)nc12	38.5	59.4*	0.7	-3.4	24.5	.	SENP8 conf-1=-19.3;SENP6 confirm=16.5;SENP7 conf=71.2*;Casp3 SENP sel=45.4;SENP luc ctr=5.1
COc1ccc(/C=N/NC(=O)c2nn(-c3ccccc3)c(=O)c3c(N)scc23)cc1	11.9	52.3*	73.8*	2.7	18.5	82.9*	SENP8 conf-1=23.8;SENP6 confirm=67.5*;SENP7 conf=20.9;Casp3 SENP sel=61.2*;SENP luc ctr=2.9
CC(=O)OCCCNc1cc(SCc2ccco2)c2nonc2c1[N+](=O)[O-]	33.7	63.1*	49.7*	2.2	60.4*	17.4	SENP8 conf-1=10.0;SENP6 confirm=12.2;SENP7 conf=-5.2;Casp3 SENP sel=4.9;SENP luc ctr=-9.3
COc1cc(-c2noc(-c3cccc(Cl)c3)n2)cc(OC)c1OC	1.6	-4.4	12.8	-3.6	-2.4	.
CCCCn1c(N)c(N(CCOC)C(=O)Cn2c(=O)oc3ccccc32)c(=O)[nH]c1=O	14.2	-13.5	-19.1	4.6	-13.3	.
COc1ccc(NC(=S)Nc2ccc3nsnc3c2)cc1	88.8*	95.7*	52.5*	19.4	95.4*	71.2*	SENP8 conf-1=2.7;SENP6 confirm=89.8*;SENP7 conf=84.5*;Casp3 SENP sel=22.1;SENP luc ctr=31.9
c1ccc(C2=NNC(c3ccccn3)=NN2)nc1	30.1	77.7*	25.0	33.9	74.1*	.	SENP8 conf-1=3.0;SENP6 confirm=88.9*;SENP7 conf=100.4*;Casp3 SENP sel=96.2*;SENP luc ctr=75.2*
CN(C)c1ccc(N=Cc2nc(-c3ccccc3)oc2O)cc1	31.5	7.0	40.4*	-16.2	-11.7	-6.4
Cc1ccc(C)c(C(=O)COC(=O)c2cccc(N3C(=O)c4c(C)nc5ccccc5c4C3=O)c2)c1	4.8	2.5	41.7*	-9.4	3.7	14.3
O=C(Nc1ccc(Oc2ccccc2)cc1)C1CC1	0.0	0.1	8.3	6.3	2.3	.
CC1=NN(c2ccc(Cl)cc2)C(=O)C1C(c1ccccc1O)c1c(C)[nH]n(-c2ccc(Cl)cc2)c1=O (centres undefined)	91.9*	85.6*	94.8*	28.8	34.5	37.6	SENP8 conf-1=-8.9;SENP6 confirm=22.5;SENP7 conf=-2.0;Casp3 SENP sel=3.4;SENP luc ctr=3.6
C=CCNC(=S)Nc1ccc2nsnc2c1	21.0	59.7*	-4.4	14.2	18.1	.	SENP8 conf-1=11.2;SENP6 confirm=3.9;SENP7 conf=10.0;Casp3 SENP sel=5.9;SENP luc ctr=3.3
CCn1c(SCC(=O)N/N=C/c2c[nH]c3ccccc23)nnc1-c1ccc(C(C)(C)C)cc1	-7.3	1.6	11.1	1.3	-6.7	.
CC1CCN(CC(=O)Nc2ccc(S(=O)(=O)N3C(C)CCCC3C)cc2)CC1 (centres undefined)	-9.2	-29.0	4.9	-3.5	-1.9	.
CCOc1cc(NC(=S)NCC2CCCO2)c(OCC)cc1NC(=O)c1cccc(F)c1 (centres undefined)	-1.4	13.5	5.0	9.7	6.7	.
CN(C)c1ccc(C2NC(=O)c3ccccc3N2)cc1 (centres undefined)	93.1*	90.6*	-272.1	-4.3	86.7*	.	SENP8 conf-1=13.2;SENP6 confirm=5.6;SENP7 conf=2.3;Casp3 SENP sel=13.1;SENP luc ctr=15.1
Nc1nc(Sc2c([N+](=O)[O-])cc(C(F)(F)F)cc2[N+](=O)[O-])n[nH]1	3.7	13.8	17.4	-7.0	2.6	.
Cc1ccc(C)c(Nc2c([N+](=O)[O-])ccc3nonc23)c1	-14.7	-11.9	44.9*	-0.8	-8.1	18.1
Cc1nc2c3cc(F)ccc3n(Cc3ccc(F)cc3)c2s1	-1.4	9.3	-9.7	-15.4	-3.3	.
SMILES	SENP7 block	SENP6 inh	SENP8 block-1	Platelet DG rel	SENP8 block-2	SENP8 conf-2	others
COc1cccc(N=Nc2c(N)[nH][nH]c2=O)c1	21.9	-0.2	37.5	-7.2	-0.2	.
Cc1ccc(OCc2ccc(C(=O)O)o2)cc1C	81.7*	88.2*	26.0	-4.0	84.5*	.	SENP8 conf-1=3.5;SENP6 confirm=92.9*;SENP7 conf=101.0*;Casp3 SENP sel=40.8;SENP luc ctr=92.8*
COc1ccc(SCC(=O)Nc2ccccc2Cl)cc1	-6.7	-2.1	7.7	-0.7	-4.2	.
COC(=O)c1nn(-c2ccc(OC)cc2)c(=O)cc1NN	7.3	-9.9	56.6*	-4.5	1.4	9.2
COc1ccc(C2/C(=C(/O)c3ccc(Br)cc3)C(=O)C(=O)N2C)cc1OC (centres undefined)	58.0*	6.5	12.2	10.5	-4.8	.	SENP8 conf-1=4.5;SENP6 confirm=5.3;SENP7 conf=0.4;Casp3 SENP sel=-0.2;SENP luc ctr=1.3
COc1cc(N(C)C)c([N+](=O)[O-])cc1C(=O)NC(C)CNc1ccc([N+](=O)[O-])cc1Cl (centres undefined)	-8.5	-22.1	41.8*	-12.6	-13.3	26.0
O=C(NCc1nnnn1-c1ccc(F)c(F)c1)C(=O)c1c[nH]c2ccccc12	-2.1	-11.1	1.5	-6.0	-3.1	.
CC(C)N(CCn1c(SCC(=O)Nc2cccnc2Cl)nc2ccccc2c1=O)C(C)C	-0.3	1.2	-64.3	.	-0.6	.
CCN(C(=O)CN1CCCC(C)C1)c1c(N)n(Cc2ccccc2)c(=O)[nH]c1=O (centres undefined)	-2.8	-6.3	-5.5	.	-6.5	.
Cc1cccc(C)c1N1C(=O)c2ccccc2NC(=O)C1C(=O)NCc1ccco1 (centres undefined)	.	.	-48.1	.	.	.
Cc1ccc(C(=O)N2CCN(c3cccc(C)c3C)CC2)cc1S(=O)(=O)N1CCOCC1	-1.2	-4.2	-0.8	.	-2.7	.
O=C(c1ccc([N+](=O)[O-])o1)N1CCc2ccccc21	46.0	52.5*	48.2*	3.5	32.9	25.3	SENP8 conf-1=26.7;SENP6 confirm=52.1*;SENP7 conf=41.0;Casp3 SENP sel=59.3*;SENP luc ctr=17.3
Cc1ccc(C)c(NC(=S)c2ccc3ccccc3n2)c1	38.6	45.0	11.8	7.3	14.0	.
Cc1cccc(NC(=O)CN2CCN(C(=O)c3c(C)nn(Cc4ccccc4)c3C)CC2)c1C	3.7	-12.4	17.6	.	-3.1	.
C[N+](C)(C)C[C@H](O)CC(=O)[O-]	-3.1	-8.1	45.1*	1.1	2.2	13.8
CCc1cc([N+](=O)[O-])cc(CC)c1N	0.9	3.2	45.2*	-28.2	-0.9	15.8
